Details in all cases: modulator concentration 10 µM
In experiment [1] the test system is RAW-Dual (murine macrophage reporter line). The experiment is described as follows: NF-kB reporter (SEAP) activity fold change vs agonist alone; higher = enhanced NF-kB activity. In short, it runs like this:
(§1)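 In 384-well plates holding 50 000 RAW-Dual murine macrophage reporter cells per well, compound at 10 μM final was pre-incubated for 1 hour at 37 °C, after which a PRR agonist was added overnight. Supernatant SEAP read with QUANTI-Blue at 620 nm absorbance reported NF-κB, and Lucia luciferase read with QUANTI-Luc luminescence reported IRF. Fold change values come from dividing each reporter signal by the mean of agonist-only control wells on the same plate, averaged over replicate plates with propagated errors.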

Experiment [2] has the same test system. The experiment is described as follows: IRF reporter (Lucia luciferase) activity fold change vs agonist alone; higher = enhanced IRF activity. An outline of the steps:
as §1

For experiment [3] the test system is unchanged. The experiment is described as follows: viability score (confluency relative to resting cells, overnight) (fraction); higher = more viable, active = viable (0.7 or more). An outline of the steps: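 RAW-Dual macrophages in 384-well plates were treated overnight with compound at 10 μM final. IncuCyte imaging recorded confluency, and IncuCyte software built two confluency masks across every imaged well. The viability score expresses confluency relative to resting cells and was judged against a cutoff, which a compound met only if both masks exceeded 70% of resting cells.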

[4] abbreviates: agonist: CpG ODN 1826 0.5 ug/mL.

± gives the standard deviation.

Regarding `CCOc1ccc(N=Cc2c(Nc3ccc(OCC)cc3)nc3ccccn3c2=O)cc1`, the values for the NF-kB reporter in experiment [1] (setting [4]), in experiment [1] (agonist: LPS 0.1 ug/mL) and in experiment [1] (agonist: MPLA […]) were 1.17 ± 0.13, 0.984 ± 0.13 and 1.19 ± 0.17, respectively. Besides, the IRF reporter in experiment [2] (agonist: 3'3'-cGAMP 10 ug/mL) was found to be 0.855 ± 0.051; in experiment [2] (agonist: LPS 0.1 ug/mL), 1.23 ± 0.14; in experiment [2] (agonist: MPLA […]), 1.41 ± 0.23. The viability score in experiment [3] is 1.04 (active).

With `c1ccc(CCn2c(COc3ccccc3)nc3ccccc32)cc1`, the NF-kB reporter in experiment [1] (setting [4]) worked out at 1.01 ± 0.16; in experiment [1] (agonist: LPS 0.1 ug/mL), 0.987 ± 0.13; in experiment [1] (agonist: MPLA […]), 1.16 ± 0.16. The IRF reporter in experiment [2] (agonist: 3'3'-cGAMP 10 ug/mL) came out at 1.21 ± 0.043; in experiment [2] (agonist: LPS 0.1 ug/mL), 1.24 ± 0.16; in experiment [2] (agonist: MPLA […]) it was 1.34 ± 0.29. Further, the viability score in experiment [3] was 1.01 (active).

Turning to `COC(CNS(=O)(=O)c1ccccc1Br)c1ccc(Cl)s1` (stereo unspecified), the results for the NF-kB reporter in experiment [1] (setting [4]), in experiment [1] (agonist: LPS 0.1 ug/mL) and in experiment [1] (agonist: MPLA […]) were 0.968 ± 0.32, 1.08 ± 0.1 and 1.07 ± 0.071, respectively. In addition, the IRF reporter in experiment [2] (agonist: 3'3'-cGAMP 10 ug/mL) came to 1.18 ± 0.039; in experiment [2] (agonist: LPS 0.1 ug/mL) it was 1.01 ± 0.12; in experiment [2] (agonist: MPLA […]), 1.21 ± 0.24. For the same compound, the viability score in experiment [3] was 0.959 (active).

For `O=[N+]([O-])c1ccc(CSc2nc3ccccc3[nH]2)cc1`, the NF-kB reporter amounted to 0.971 ± 0.076 in experiment [1] (setting [4]), 0.87 ± 0.048 in experiment [1] (agonist: LPS 0.1 ug/mL) and 1.01 ± 0.024 in experiment [1] (agonist: MPLA […]). Besides, the IRF reporter in experiment [2] (agonist: 3'3'-cGAMP 10 ug/mL) worked out at 0.834 ± 0.048; in experiment [2] (agonist: LPS 0.1 ug/mL), 1.02 ± 0.13; in experiment [2] (agonist: MPLA […]), 1.12 ± 0.11. The viability score in experiment [3] is 0.995 (active).

On to `O=C(CCc1ccc(O)cc1)c1c(O)cc(O)cc1O`, for which the NF-kB reporter in experiment [1] (setting [4]) is 1.06 ± 0.2; in experiment [1] (agonist: LPS 0.1 ug/mL), 1.07 ± 0.085; in experiment [1] (agonist: MPLA […]), 1.13 ± 0.088. Moreover, the IRF reporter in experiment [2] (agonist: 3'3'-cGAMP 10 ug/mL) is 0.768 ± 0.038; in experiment [2] (agonist: LPS 0.1 ug/mL), 1.03 ± 0.12; in experiment [2] (agonist: MPLA […]) it was 1.23 ± 0.15. In addition, the viability score in experiment [3] is 0.998 (active).

Take `CC(Cc1ccc(O)c(O)c1)(NN)C(=O)O` (stereo unspecified): the NF-kB reporter in experiment [1] (setting [4]) was 0.957 ± 0.083; in experiment [1] (agonist: LPS 0.1 ug/mL), 0.979 ± 0.076; in experiment [1] (agonist: MPLA […]), 0.877 ± 0.083. In addition, the IRF reporter was determined as 0.952 ± 0.03 in experiment [2] (agonist: 3'3'-cGAMP 10 ug/mL), 1.24 ± 0.15 in experiment [2] (agonist: LPS 0.1 ug/mL) and 1.38 ± 0.18 in experiment [2] (agonist: MPLA […]). In addition, the viability score in experiment [3] was 1 (active).

With `O=S(=O)(c1ccccc1)N1CCOCC1`, the NF-kB reporter stood at 0.956 ± 0.057 in experiment [1] (setting [4]), 0.992 ± 0.061 in experiment [1] (agonist: LPS 0.1 ug/mL) and 0.935 ± 0.071 in experiment [1] (agonist: MPLA […]). Also, the values for the IRF reporter in experiment [2] (agonist: 3'3'-cGAMP 10 ug/mL), in experiment [2] (agonist: LPS 0.1 ug/mL) and in experiment [2] (agonist: MPLA […]) were 0.981 ± 0.033, 1.33 ± 0.21 and 1.15 ± 0.15, respectively. Also, in experiment [3], the viability score is 1 (active).

Consider `Cc1c(C(=O)Nc2ccc(N3C[C@@H](C)O[C@@H](C)C3)nc2)cccc1-c1ccc(OC(F)(F)F)cc1`, for which the NF-kB reporter in experiment [1] (setting [4]) was 1.25 ± 0.17; in experiment [1] (agonist: LPS 0.1 ug/mL), 1.13 ± 0.2; in experiment [1] (agonist: MPLA […]), 1.64 ± 0.18. For the same compound, the IRF reporter in experiment [2] (agonist: 3'3'-cGAMP 10 ug/mL) was 0.412 ± 0.024; in experiment [2] (agonist: LPS 0.1 ug/mL) it was 1.13 ± 0.13; in experiment [2] (agonist: MPLA […]), 1.37 ± 0.1. In addition, the viability score in experiment [3] is 0.824 (active).

In the case of `CN1CCc2c(sc3[nH]c(=S)n(CCc4ccccc4)c(=O)c23)C1`, the results for the NF-kB reporter in experiment [1] (setting [4]), in experiment [1] (agonist: LPS 0.1 ug/mL) and in experiment [1] (agonist: MPLA […]) were 0.753 ± 0.063, 0.814 ± 0.042 and 0.967 ± 0.11, respectively. The figures for the IRF reporter in experiment [2] (agonist: 3'3'-cGAMP 10 ug/mL), in experiment [2] (agonist: LPS 0.1 ug/mL) and in experiment [2] (agonist: MPLA […]) were 0.778 ± 0.042, 1.28 ± 0.083 and 1.39 ± 0.17, respectively. Also, in experiment [3], the viability score is 1.01 (active).

As to `CC(=O)N[C@H]1[C@H]([C@H](O)[C@H](O)CO)OC(C(=O)O)=C[C@@H]1NC(=N)N`, the NF-kB reporter in experiment [1] (setting [4]) turned out to be 1.12 ± 0.27; in experiment [1] (agonist: LPS 0.1 ug/mL) it was 0.945 ± 0.12; in experiment [1] (agonist: MPLA […]) it was 1.02 ± 0.066. Besides, the IRF reporter in experiment [2] (agonist: 3'3'-cGAMP 10 ug/mL) worked out at 0.919 ± 0.04; in experiment [2] (agonist: LPS 0.1 ug/mL) it was 1.3 ± 0.24; in experiment [2] (agonist: MPLA […]), 1.08 ± 0.12. For the same compound, the viability score in experiment [3] was 1.01 (active).

As to `COc1ccc(N2CC(NC(=O)Nc3cccc(Cl)c3C)CC2=O)cc1OC` (stereo unspecified), the NF-kB reporter in experiment [1] (setting [4]) came to 0.89 ± 0.064; in experiment [1] (agonist: LPS 0.1 ug/mL), 1 ± 0.085; in experiment [1] (agonist: MPLA […]) it was 1.01 ± 0.061. Besides, the values for the IRF reporter in experiment [2] (agonist: 3'3'-cGAMP 10 ug/mL), in experiment [2] (agonist: LPS 0.1 ug/mL) and in experiment [2] (agonist: MPLA […]) were 0.977 ± 0.074, 1.1 ± 0.21 and 1.15 ± 0.45, respectively. The viability score in experiment [3] is 0.973 (active).

Turning to `Cc1ccc(OCCOc2ncnc3ccccc23)c(Cl)c1`, the NF-kB reporter came out at 1.02 ± 0.11 in experiment [1] (setting [4]), 1.02 ± 0.078 in experiment [1] (agonist: LPS 0.1 ug/mL) and 1.23 ± 0.049 in experiment [1] (agonist: MPLA […]). Also, the IRF reporter in experiment [2] (agonist: 3'3'-cGAMP 10 ug/mL) turned out to be 0.916 ± 0.094; in experiment [2] (agonist: LPS 0.1 ug/mL), 1 ± 0.12; in experiment [2] (agonist: MPLA […]), 0.875 ± 0.18. Moreover, in experiment [3], the viability score is 1 (active).

With `COC(=O)c1cc(NC(=O)C2CCCC2)cc(C(=O)OC)c1`, the NF-kB reporter in experiment [1] (setting [4]) is 0.969 ± 0.18; in experiment [1] (agonist: LPS 0.1 ug/mL), 1 ± 0.13; in experiment [1] (agonist: MPLA […]) it was 1.15 ± 0.13. The IRF reporter stood at 0.871 ± 0.09 in experiment [2] (agonist: 3'3'-cGAMP 10 ug/mL), 1.13 ± 0.28 in experiment [2] (agonist: LPS 0.1 ug/mL) and 0.97 ± 0.14 in experiment [2] (agonist: MPLA […]). For the same compound, the viability score in experiment [3] is 0.633 (inactive).

Values taken from the supplement of paper PMC10646978.
